# Records with an inconclusive call do not appear. Activity calls are given as the source filed them. Calls follow the shape of the dose curve; as a rule, active = well fitted inhibition curve with a large enough effect; inconclusive = small, poorly fitted or top-dose-only effect, or effect the other way; inactive = flat fitted curve, though single readings scatter.
# Biological target: ATP-dependent 6-phosphofructokinase (Trypanosoma brucei brucei) (UniProt O15648)
# Test: qHTS Assay to Find Inhibitors of T. brucei phosphofructokinase: hit validation (AID 492961);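 as to activity change, negative = inhibition: luminescence reports ADP formed as PFK phosphorylates fructose-6-phosphate with ATP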
# Settings: T. brucei PFK, ADP-Glo luminescence; series mostly up to 51.4 µM; activity change, negative = inhibition: at the top concentration
# In short: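 Percent activity derived from corrected luminescence, normalized between 0x and 1x enzyme controls, then fitted to concentration-response curves. Conditions: 1.25 nM PFK, 0.1 mM ATP, 0.5 mM F6P, 45 min RT.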
# % is scaled to controls: 0 for no effect and ±100 for the full control effect; potency is read from the fitted curve at half-maximal effect.
# Chain of ATP-dependent 6-phosphofructokinase (Trypanosoma brucei brucei) (O15648 whole entry, looked up): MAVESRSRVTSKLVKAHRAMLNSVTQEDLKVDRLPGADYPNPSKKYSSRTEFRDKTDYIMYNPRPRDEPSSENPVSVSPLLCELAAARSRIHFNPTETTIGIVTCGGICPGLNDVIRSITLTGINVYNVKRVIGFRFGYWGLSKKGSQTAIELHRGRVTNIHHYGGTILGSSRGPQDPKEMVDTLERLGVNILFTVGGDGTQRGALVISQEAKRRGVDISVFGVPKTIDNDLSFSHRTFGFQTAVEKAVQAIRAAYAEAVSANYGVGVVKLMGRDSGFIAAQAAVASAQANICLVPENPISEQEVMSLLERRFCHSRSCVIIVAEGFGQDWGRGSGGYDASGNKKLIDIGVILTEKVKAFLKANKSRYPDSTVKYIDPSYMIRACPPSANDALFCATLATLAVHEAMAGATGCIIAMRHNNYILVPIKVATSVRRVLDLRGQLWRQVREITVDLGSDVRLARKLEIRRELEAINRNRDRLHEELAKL
SMILES,"activity change, negative = inhibition",Potency
CCC1(c2ccccc2)C(=O)NC(=O)N(C(=O)c2ccccc2)C1=O (centres undefined),0% (inactive),
C/C(=C\c1csc(C)n1)[C@@H]1C[C@@H]2O[C@]2(C)CCC[C@H](C)[C@H](O)[C@@H](C)C(=O)C(C)(C)[C@@H](O)CC(=O)O1,-12.4% (inactive),
O=C(CCl)c1ccc(Oc2ccc(C(=O)CCl)cc2)cc1,-6.06% (inactive),
CC(C)Nc1ccc(Nc2ccccc2)cc1,-18.4% (inactive),
CCOC(=O)c1ccccc1C(=O)OCC,11.7% (inactive),
CC(C)(C)c1cc(O)ccc1O,-17.4% (inactive),
CNC(=O)Oc1ccccc1C(=O)Nc1ccccc1,-7.17% (inactive),
ClCC1CO1 (centres undefined),0.95% (inactive),
Clc1ccc(Cl)cc1,0.994% (inactive),
CCN(CC)C(=O)/C(Cl)=C(\C)OP(=O)(OC)OC,-6.21% (inactive),
CC(=O)OC1CN2CCC1CC2 (centres undefined),0% (inactive),
O=CC=O,-6.14% (inactive),
CNC(C)C(O)c1ccc(O)cc1 (centres undefined),14.3% (inactive),
Oc1cccc[c]1[Hg][Cl],,5.62 µM (active)
CCC1(c2ccccc2)C(=O)NC(=O)NC1=O,3.48% (inactive),
c1ccc(C2(N3CCCC3)CCCCC2)cc1,3.29% (inactive),
[Cl-].[Cl-].[Hg+2],,8.91 µM (active)
O=C1CCCCC1CN1CCCCC1 (centres undefined),-6.82% (inactive),
CC(=O)OO,-2.08% (inactive),
O=C(NCNC(=O)NC1C(=O)NC(=O)N1CO)NC1C(=O)NC(=O)N1CO (centres undefined),-7.7% (inactive),

SMILES,"activity change, negative = inhibition",Potency
O=Cc1ccco1,-18.1% (inactive),
CCC1(C)CC(=O)NC(=O)C1,6.6% [at 24.3 µM] (inactive),
CCCC(C)(COC(N)=O)COC(=O)NC1CC1 (centres undefined),2.72% (inactive),
c1ccc2sc(SNC3CCCCC3)nc2c1,8.74% (inactive),
CCC1C(C)=NN=C(c2ccc(OC)c(OC)c2)c2cc(OC)c(OC)cc21 (centres undefined),2.64% (inactive),
ClC(Cl)(Cl)Cl,1.38% (inactive),
O=C1CN(O)C(c2ccccc2)=c2cc(Cl)ccc2=N1,-9.27% (inactive),
O=[N+]([O-])c1ccc(F)c([N+](=O)[O-])c1,-10.7% (inactive),
O=C(CS(=O)C(c1ccccc1)c1ccccc1)NO (centres undefined),0% (inactive),
NCC(O)c1cccc(O)c1 (centres undefined),0.246% (inactive),
S=C(S)N1CCNCC1,-4.43% (inactive),
CC(N)Cc1ccc(O)cc1 (centres undefined),4.65% (inactive),
O[C@H]1[C@H]2[C@H](O)CCCN2C[C@H]1O,-2.98% (inactive),
C[N+]1(C)CCCCC1COC(=O)C(O)(c1ccccc1)c1ccccc1 (centres undefined),0.458% (inactive),
CCCCCCCCOC(=O)c1ccccc1C(=O)OCCCCCCCC,-0.994% (inactive),
O=C(NC(=O)c1c(F)cccc1F)Nc1ccc(Cl)c(Oc2ncc(C(F)(F)F)cc2Cl)c1,-3.06% (inactive),
CCC(=O)O[C@@](Cc1ccccc1)(c1ccccc1)[C@@H](C)CN(C)C,13.3% [at 24.3 µM] (inactive),
CC[N+](C)(CC)CCOC(=O)C(O)(c1ccccc1)c1ccccc1,-0.444% (inactive),
O=S(=O)(O)c1cc(O)ccc1O,18.2% [at 24.3 µM] (inactive),
